The record followed here is PubChem BioAssay (NCATS).

Molecules are shown by their SMILES. Unmarked numbers belong to inactive results. Records with an inconclusive call do not appear. Active and inactive are the calls of the source. Unless noted, calls follow the shape of the dose curve; as a rule, active = well fitted curve in the direction sought with a large enough effect; inconclusive = small, poorly fitted or top-dose-only effect, or another doubt; inactive = no such curve, though single readings can be large; an effect the other way counts as inactive or inconclusive.

Assay [1] concerns the target Lysosomal acid glucosylceramidase (Homo sapiens) (UniProt P04062). Put plainly: Glucocerebrosidase-p2 (AID 348; in the data active = potency below about 10 µM; also: potency is read from the fitted curve at half-maximal effect). The note with it: purified GBA, blue fluorogenic substrate, 40 min. The gist of the method: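 Normal human glucocerebrosidase (0.2 nM) with blue fluorogenic substrate (80 uM final) in citrate/phosphate pH 5.9 with 10mM sodium taurocholate, 0.01% tween-20; 40 min RT, NaOH/glycine stop; fluorescence Ex 365/Em 440; AC50 from a titration from 0.6 nM upwards.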

Assay [2] in a line: AP1 Signaling Pathway (AID 357; active = well fitted curve in either direction with a large enough effect, not every such curve was filed as active;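 also: ME-180 reporter cells stimulated with EGF at its EC50 level; % is scaled to controls: 0 for no effect and ±100 for the full control effect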). Conditions: ME-180 AP-1-bla reporter, EGF-induced, beta-lactamase ratio, 5 h; at 7.69 µM (top of the series) unless noted. The method, boiled down: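 AP-1-bla ME-180 cells, Opti-MEM + 0.5% dialyzed FBS, plated overnight 37 °C. Cpd titration + EC50 EGF, 5 h 37 °C. CCF4 2.5 h RT; ex 405, em 460/530 ratio → %activity, AC50.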
Assay [3] addresses Cytochrome P450 1A2 (Homo sapiens) (UniProt P05177). The assay can be described thus: p450-cyp1a2 (AID 410; calls by dose curve; also: potency is read from the fitted curve at half-maximal effect). Conditions: recombinant CYP1A2, luciferin-ME demethylation, luminescence; series mostly up to 57 µM. The gist of the method:
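20nM CYP1A2, 100uM Luciferin-ME (=Km), 100mM KPO4; cpd 10 min RT; +NADPH regen, 60 min RT; stop/detect 20 min; luminescence. Normalized to furafylline 57 uM = full inhibition.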

The nature of assay [4]: NFAT Signaling Pathway (AID 444; active = well fitted curve in either direction with a large enough effect, not every such curve was filed as active;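 also: carbachol stimulus at about its EC50 of 1 µM final; % is scaled to controls: 0 for no effect and ±100 for the full control effect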). Conditions: Jurkat NFAT-bla M1, carbachol, beta-lactamase ratio, 5 h; at 7.69 µM (top of the series) unless noted. The gist of the method: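 Read-out: CCF4 FRET ratio (460 nm/530 nm) after 1 h RT dye loading, used for %activity and AC50 from titration series. Cells: Jurkat NFAT-β-lactamase/M1 line, treated with compound plus 1 uM carbachol for 5 h, 37 °C.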

The nature of assay [5]: Stat Signaling Pathway (AID 446; active = well fitted curve in either direction with a large enough effect, not every such curve was filed as active;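 also: ME-180 cervical cancer cells given 40 pM IL-6 alongside compound; SIE-controlled beta-lactamase reporter measured as 460/530 nm FRET emission ratio; % is scaled to controls: 0 for no effect and ±100 for the full control effect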). The note with it: ME-180 SIE beta-lactamase reporter, IL-6 stimulated, 5 h; at 7.69 µM (top of the series) unless noted. The method, boiled down:
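FRET read-out (405 nm excitation, 460/530 nm emission) of a beta-lactamase reporter under a STAT-inducible element in ME-180 cervical carcinoma cells. Cells with compound receive 40 pM IL-6 for 5 h. Values are normalised to AC90 stimulation and AC90 JAK-inhibitor controls.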

In assay [6] the target is Glucocorticoid receptor (Homo sapiens) (UniProt P04150). Put plainly: GR-GFP Redistribution (AID 450;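 active = compounds whose dose series gives a full or clear partial fitted curve of increased nuclear translocation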; also: potency is read from the fitted curve at half-maximal effect). The note with it: U2OS GR-GFP nuclear translocation, laser cytometry, 2 h.
Glucocorticoid receptor (Homo sapiens), sequence (P04150 whole entry, looked up, the tested form may be a part): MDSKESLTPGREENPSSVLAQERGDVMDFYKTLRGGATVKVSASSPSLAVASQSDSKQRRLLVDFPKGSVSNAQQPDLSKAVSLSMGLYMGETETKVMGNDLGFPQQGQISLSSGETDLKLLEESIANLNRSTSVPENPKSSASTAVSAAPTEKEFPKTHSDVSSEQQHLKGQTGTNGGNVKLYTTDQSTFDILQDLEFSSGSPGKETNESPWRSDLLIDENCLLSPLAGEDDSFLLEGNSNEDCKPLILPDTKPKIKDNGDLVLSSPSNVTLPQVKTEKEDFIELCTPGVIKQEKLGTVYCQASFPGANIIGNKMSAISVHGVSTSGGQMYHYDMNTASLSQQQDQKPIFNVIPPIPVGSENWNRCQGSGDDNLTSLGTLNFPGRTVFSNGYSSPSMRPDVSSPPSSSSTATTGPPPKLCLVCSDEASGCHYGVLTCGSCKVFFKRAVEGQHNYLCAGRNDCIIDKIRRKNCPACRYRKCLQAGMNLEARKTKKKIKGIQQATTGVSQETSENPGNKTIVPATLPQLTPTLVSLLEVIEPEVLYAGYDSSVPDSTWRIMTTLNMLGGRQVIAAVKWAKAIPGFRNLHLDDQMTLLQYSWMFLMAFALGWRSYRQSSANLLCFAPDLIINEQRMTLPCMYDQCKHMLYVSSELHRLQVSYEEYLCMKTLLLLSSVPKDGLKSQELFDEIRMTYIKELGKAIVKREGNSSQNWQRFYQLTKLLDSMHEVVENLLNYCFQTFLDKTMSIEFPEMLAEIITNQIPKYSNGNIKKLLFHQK
Assay [7] has the same target. Put plainly: GR-EFC Redistribution (AID 451; calls by dose curve; also: potency is read from the fitted curve at half-maximal effect). Conditions: CHO-K1 GR-EFC translocation, beta-gal luminescence, 2 h. The gist of the method: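 Translocation of GR-ED fusion to nuclear EA restores b-gal, read by luminescence after 1 h room-temperature detection. Engineered CHO-K1 biosensor cells, 1,000/well, exposed 2 h at 37 C to titrations up to 46 uM final.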
Assay [8] addresses 3',5'-cyclic-AMP phosphodiesterase 4B (Homo sapiens) (UniProt Q07343). Put plainly: qHTS Assay for Inhibitors of PDE-IV (AID 607; active = well fitted activation curve with a large enough effect in the main read-out, with a control signal flat, not every such curve was filed as active; also: % of control where 0% means no effect). Conditions: HEK293 ACTOne CNG channel cells, membrane potential fluorescence; series mostly up to 22.9 µM. The gist of the method:
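Cell-based read-out of cAMP via a modified cyclic nucleotide-gated channel and membrane potential dye (535/590 nm) in HEK293 cells expressing PDE4 endogenously. Compounds tested up to 22.9 uM final; 100 uM RO 20-1724 reference.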
On the technique in general: Quantitative high-throughput screening tests each substance at several concentrations.

Assay [9] addresses Cytochrome P450 3A4 (Homo sapiens) (UniProt P08684). Put plainly: qHTS Assay for Inhibitors and Substrates of Cytochrome P450 3A4 (AID 884). Also: potency is read from the fitted curve at half-maximal effect; nearly all actives have a fitted effect of over 50% in size. The note with it: recombinant CYP3A4, Luciferin-PPXE luminescence; series mostly up to 57.1 µM. The gist of the method: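 Luminescent readout of luciferin produced by CYP3A4 (20 nM) dealkylation of Luciferin-PPXE, 25 uM (its KM). NADPH-driven reaction ran 60 min at RT after 10 min compound preincubation; data scaled to 57 uM ketoconazole as 100% inhibition.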

The target is the same in assay [10]. The assay can be described thus: qHTS Assay for Activators of Cytochrome P450 3A4 (AID 885). Also: nearly all actives have a fitted effect of over 65% in size. Conditions: recombinant CYP3A4, Luciferin-PPXE luminescence, 60 min; series mostly up to 57.1 µM. The method, boiled down:
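Luminescent readout of luciferin formed from 25 uM Luciferin-PPXE (KM level) by 20 nM CYP3A4 in 200 mM KPO4, with 60 min NADPH-driven reaction at room temperature after 10 min compound exposure. Ketoconazole (57 uM) defined 100% inhibition.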

Assay [11] deals with Dual specificity protein kinase CLK4 (Homo sapiens) (UniProt Q9HAZ1). Put plainly: qHTS Assay for Inhibitors of CDC-like Kinase 4 (ADP-Glo Assay) (AID 1771). Also: potency is read from the fitted curve at half-maximal effect; nearly all actives have a fitted effect of over 70% in size. The note with it: recombinant CLK4, ADP-Glo luminescence; series mostly up to 80 µM. The method, boiled down: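 25 nM Clk4, 100 uM RS peptide, 1 uM ATP (final); 2 mM MgCl2, 0.5 mM EGTA, 2.5 mM DTT, 0.01% Triton X-100; 1 hr RT. ADP-Glo readout: ATP depletion 45 min, conversion/luciferase 30 min, luminescence.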
Dual specificity protein kinase CLK4 (Homo sapiens), sequence (Q9HAZ1 whole entry, looked up): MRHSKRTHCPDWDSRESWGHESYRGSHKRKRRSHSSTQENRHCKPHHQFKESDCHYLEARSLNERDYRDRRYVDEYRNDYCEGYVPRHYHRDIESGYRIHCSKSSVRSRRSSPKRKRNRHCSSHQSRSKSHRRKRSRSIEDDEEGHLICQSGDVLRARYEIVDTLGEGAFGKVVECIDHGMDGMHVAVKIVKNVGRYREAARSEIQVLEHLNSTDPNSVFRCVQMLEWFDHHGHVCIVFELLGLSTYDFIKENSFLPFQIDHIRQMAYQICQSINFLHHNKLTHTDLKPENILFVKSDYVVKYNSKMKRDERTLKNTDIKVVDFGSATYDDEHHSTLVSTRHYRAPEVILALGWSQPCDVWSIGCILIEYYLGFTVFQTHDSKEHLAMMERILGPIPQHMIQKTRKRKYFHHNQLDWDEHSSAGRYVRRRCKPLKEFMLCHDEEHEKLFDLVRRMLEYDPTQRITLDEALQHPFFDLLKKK

Assay [12] addresses Ubiquitin carboxyl-terminal hydrolase 1 (Homo sapiens) (UniProt O94782). The assay can be described thus: Inhibitors of USP1/UAF1: Pilot qHTS (AID 504865).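 Also: rhodamine fluorescence freed from ubiquitin-rhodamine substrate followed over time; top concentration of the series differs between compounds; % is scaled to controls: 0 for no effect and ±100 for the full control effect; nearly all actives have a fitted effect of over 35% in size.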 Conditions: purified USP1/UAF1, Ub-rhodamine cleavage fluorescence; series mostly up to 54.9 µM. The method, boiled down:
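USP1/UAF1 complex (1nM) preincubated with compound 15 min at room temperature, then Ub-Rho substrate (150nM final) added. Fluorescence read kinetically at 480/540 nm, 6 reads every 60 seconds. Buffer: 50mM HEPES pH 7.8, 0.5mM EDTA, 0.1 mg/ml BSA, 1mM TCEP, 0.01% Tween-20.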

Assay [13] in a line: Primary qHTS for small molecule stabilizers of the endoplasmic reticulum resident proteome: Secreted ER Calcium Modulated Protein (SERCaMP) assay (AID 1508630). Also: % is scaled to controls: 0 for no effect and ±100 for the full control effect. Conditions: SH-SY5Y GLuc-SERCaMP (Gaussia luciferase released on ER calcium loss) secretion, thapsigargin, luminescence; series mostly up to 38.4 µM. The method, boiled down:
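The SH-SY5Y reporter protocol was run at 3 concentrations up to 38.3 uM (primary) or 11 concentrations (follow-up): 16 h compound, 100 nM thapsigargin for 4 h, then extracellular luciferase luminescence.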

In assay [14] the target is Mitogen-activated protein kinase 10 (Mus musculus) (UniProt Q61831). The assay can be described thus: JNK3 AlphaScreen Assay (AID 530; active = well fitted curve in either direction with a large enough effect, not every such curve was filed as active). Conditions: JNK3 lysate, c-Jun phosphorylation; series mostly up to 57.1 µM. The method, boiled down:
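Kinase buffer: 20 mM Tris-HCl pH 7.6, 10 mM MgCl2, 1 mM DTT, 0.1 mM Na3VO4, 0.01% Tween-20; ATP 10 uM. Substrate biotin-GST-cJun(1-79), enzyme from activated HepG2 lysates. Detection by Ser73 phospho-antibody AlphaScreen.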
On the technique in general: Bead proximity is the source of the signal in Alpha formats.

Assay [15] addresses Dual specificity protein kinase CLK4 (Homo sapiens) (UniProt Q9HAZ1). Put plainly: qHTS Assay for Inhibitors of CDC-like Kinase 4 (ADP-FP Assay) (AID 1795). Also: % is scaled to controls: 0 for no effect and ±100 for the full control effect; nearly all actives have a fitted effect of over 60% in size. The note with it: Transcreener ADP fluorescence polarization; series mostly up to 50 µM. The gist of the method:
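Recombinant human Clk4 (6.25 nM) phosphorylated RS repeat peptide (100 uM) with 1 uM ATP in Tris pH 7.5/MgCl2/EGTA/DTT/Triton buffer for one hour. ADP was quantified by Transcreener competitive fluorescence polarization against an ADP calibration curve.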

The target of assay [16] is Cytochrome P450 2D6 (Homo sapiens) (UniProt P10635). Put plainly: qHTS Assay for Inhibitors and Substrates of Cytochrome P450 2D6 (AID 891). Also: potency is read from the fitted curve at half-maximal effect; nearly all actives have a fitted effect of over 60% in size. Conditions: recombinant CYP2D6, luciferin-ME EGE luminescence; series mostly up to 57.1 µM. The gist of the method:
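Luminescent read-out of luciferin formed by 5 nM human CYP2D6 demethylating 30 uM Luciferin-ME EGE (Km level) over 60 min at room temperature after NADPH regeneration addition. Data normalized to full inhibition by 1.43 uM quinidine.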

Assay [17] addresses Cytochrome P450 2C19 (Homo sapiens) (UniProt P33261). Put plainly: qHTS Assay for Inhibitors and Substrates of Cytochrome P450 2C19 (AID 899). Also: potency is read from the fitted curve at half-maximal effect; nearly all actives have a fitted effect of over 60% in size. Conditions: recombinant CYP2C19, luciferin-H EGE luminescence; series mostly up to 57.1 µM. The method, boiled down:
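5nM enzyme + 10uM Luciferin-H EGE (=KM), 50mM KPO4; cpd pin-transferred, 10 min 37C; NADPH regen, 60 min 37C; stopped w/ luciferin detection reagent, 20 min; luminescence. Normalized to 57uM ketoconazole (AC100).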

Assay [18] in a line: qHTS Assay for Identification of Small Molecule Agonists for Hypoxia Response Element Signaling Pathway (AID 914; active = well fitted activation curve with a large enough effect in the signal ratio, with a control signal flat, not every such curve was filed as active; the % refers to the signal ratio; also: % of control where 0% means no effect). Conditions: ME-180 (cervical carcinoma) HRE-bla reporter, beta-lactamase ratio, CoCl2, 17 h; activation: active compounds read high. The gist of the method: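 Cells were plated overnight, pin-dosed with compound in a titration series, co-stimulated with EC50 CoCl2 and incubated 17 hours at 37 degrees Celsius. CCF4 substrate was then loaded, and AC50 values came from the 460nm/530nm ratio.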

Cytochrome P450 1A2 (Homo sapiens), sequence (P05177 whole entry, looked up): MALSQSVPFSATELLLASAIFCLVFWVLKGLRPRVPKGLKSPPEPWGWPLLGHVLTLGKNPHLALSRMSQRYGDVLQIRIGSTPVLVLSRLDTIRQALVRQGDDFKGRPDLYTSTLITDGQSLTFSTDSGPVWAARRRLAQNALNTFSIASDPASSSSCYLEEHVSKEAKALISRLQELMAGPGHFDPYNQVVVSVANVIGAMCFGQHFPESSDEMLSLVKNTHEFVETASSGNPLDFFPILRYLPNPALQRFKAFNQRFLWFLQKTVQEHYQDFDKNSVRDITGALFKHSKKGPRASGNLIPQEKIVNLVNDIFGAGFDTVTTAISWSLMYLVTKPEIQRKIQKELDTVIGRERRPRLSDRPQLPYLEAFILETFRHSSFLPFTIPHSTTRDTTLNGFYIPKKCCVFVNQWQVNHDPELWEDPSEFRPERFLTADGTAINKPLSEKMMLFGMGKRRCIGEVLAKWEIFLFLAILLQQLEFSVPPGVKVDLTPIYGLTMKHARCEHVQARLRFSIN
3',5'-cyclic-AMP phosphodiesterase 4B (Homo sapiens), sequence (Q07343 whole entry, looked up): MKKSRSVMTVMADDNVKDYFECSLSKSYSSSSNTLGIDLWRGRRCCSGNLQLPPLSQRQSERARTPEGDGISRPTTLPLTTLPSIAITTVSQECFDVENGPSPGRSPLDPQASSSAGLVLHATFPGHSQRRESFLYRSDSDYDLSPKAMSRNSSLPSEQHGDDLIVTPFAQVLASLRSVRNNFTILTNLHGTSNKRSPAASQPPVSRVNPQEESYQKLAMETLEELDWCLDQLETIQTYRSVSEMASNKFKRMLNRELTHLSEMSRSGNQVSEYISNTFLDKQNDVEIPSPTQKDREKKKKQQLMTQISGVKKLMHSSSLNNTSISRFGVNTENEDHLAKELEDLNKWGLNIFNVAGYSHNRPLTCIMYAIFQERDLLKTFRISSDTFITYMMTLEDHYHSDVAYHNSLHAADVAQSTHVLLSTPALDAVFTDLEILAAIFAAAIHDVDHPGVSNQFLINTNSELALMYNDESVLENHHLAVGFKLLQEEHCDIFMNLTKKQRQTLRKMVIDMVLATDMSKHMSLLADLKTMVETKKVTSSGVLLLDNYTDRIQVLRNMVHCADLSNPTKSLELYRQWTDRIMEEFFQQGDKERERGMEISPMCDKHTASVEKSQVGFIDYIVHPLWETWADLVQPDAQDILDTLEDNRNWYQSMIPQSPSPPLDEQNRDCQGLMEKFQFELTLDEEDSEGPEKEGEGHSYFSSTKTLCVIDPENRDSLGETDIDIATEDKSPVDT
Lysosomal acid glucosylceramidase (Homo sapiens), sequence (P04062 whole entry, looked up): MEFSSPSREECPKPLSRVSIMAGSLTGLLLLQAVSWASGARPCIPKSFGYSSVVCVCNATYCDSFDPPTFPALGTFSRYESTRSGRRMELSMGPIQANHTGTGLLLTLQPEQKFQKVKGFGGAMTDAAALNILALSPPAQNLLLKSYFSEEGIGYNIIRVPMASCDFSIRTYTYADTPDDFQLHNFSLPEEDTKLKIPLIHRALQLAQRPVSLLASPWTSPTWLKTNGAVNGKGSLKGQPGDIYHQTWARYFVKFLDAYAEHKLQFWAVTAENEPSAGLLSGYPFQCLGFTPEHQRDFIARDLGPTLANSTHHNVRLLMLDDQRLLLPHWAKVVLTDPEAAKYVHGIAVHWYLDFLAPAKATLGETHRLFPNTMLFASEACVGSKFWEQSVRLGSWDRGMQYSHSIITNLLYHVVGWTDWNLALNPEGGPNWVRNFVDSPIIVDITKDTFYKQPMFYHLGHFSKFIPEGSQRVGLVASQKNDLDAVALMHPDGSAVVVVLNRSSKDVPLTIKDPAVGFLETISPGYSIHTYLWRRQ
Ubiquitin carboxyl-terminal hydrolase 1 (Homo sapiens), sequence (O94782 whole entry, looked up): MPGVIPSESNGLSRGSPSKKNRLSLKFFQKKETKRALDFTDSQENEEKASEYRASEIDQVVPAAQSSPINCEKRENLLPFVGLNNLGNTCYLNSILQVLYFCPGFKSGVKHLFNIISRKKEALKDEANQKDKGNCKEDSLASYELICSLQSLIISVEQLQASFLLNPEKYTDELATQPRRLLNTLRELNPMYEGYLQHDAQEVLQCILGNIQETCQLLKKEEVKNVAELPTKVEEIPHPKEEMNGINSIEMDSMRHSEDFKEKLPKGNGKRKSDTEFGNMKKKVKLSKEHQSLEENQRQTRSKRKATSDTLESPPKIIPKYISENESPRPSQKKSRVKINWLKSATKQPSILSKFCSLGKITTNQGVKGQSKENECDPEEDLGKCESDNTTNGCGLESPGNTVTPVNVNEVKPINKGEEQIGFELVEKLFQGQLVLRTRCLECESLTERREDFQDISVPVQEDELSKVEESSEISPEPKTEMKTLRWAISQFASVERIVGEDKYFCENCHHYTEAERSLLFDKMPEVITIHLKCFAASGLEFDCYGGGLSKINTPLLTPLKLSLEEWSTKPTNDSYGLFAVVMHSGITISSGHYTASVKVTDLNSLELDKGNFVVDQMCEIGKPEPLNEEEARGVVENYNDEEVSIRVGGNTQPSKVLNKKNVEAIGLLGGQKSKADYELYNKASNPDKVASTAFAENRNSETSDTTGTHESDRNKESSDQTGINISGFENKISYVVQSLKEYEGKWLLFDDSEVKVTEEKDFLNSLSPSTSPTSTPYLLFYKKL
Cytochrome P450 3A4 (Homo sapiens), sequence (P08684 whole entry, looked up): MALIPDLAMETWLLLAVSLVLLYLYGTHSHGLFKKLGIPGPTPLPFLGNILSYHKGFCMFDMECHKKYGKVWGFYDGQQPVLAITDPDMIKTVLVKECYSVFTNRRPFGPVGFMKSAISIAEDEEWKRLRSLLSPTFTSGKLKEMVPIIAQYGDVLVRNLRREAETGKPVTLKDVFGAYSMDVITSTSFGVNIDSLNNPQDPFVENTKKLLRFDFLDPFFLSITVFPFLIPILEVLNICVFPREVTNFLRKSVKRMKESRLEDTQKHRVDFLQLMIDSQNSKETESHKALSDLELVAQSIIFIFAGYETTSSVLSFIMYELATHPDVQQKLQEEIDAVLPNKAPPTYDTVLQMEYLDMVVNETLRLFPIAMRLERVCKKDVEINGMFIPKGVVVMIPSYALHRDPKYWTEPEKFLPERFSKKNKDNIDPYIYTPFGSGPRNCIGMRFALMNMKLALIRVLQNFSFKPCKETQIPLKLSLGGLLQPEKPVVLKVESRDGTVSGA
Cytochrome P450 2C19 (Homo sapiens), sequence (P33261 whole entry, looked up): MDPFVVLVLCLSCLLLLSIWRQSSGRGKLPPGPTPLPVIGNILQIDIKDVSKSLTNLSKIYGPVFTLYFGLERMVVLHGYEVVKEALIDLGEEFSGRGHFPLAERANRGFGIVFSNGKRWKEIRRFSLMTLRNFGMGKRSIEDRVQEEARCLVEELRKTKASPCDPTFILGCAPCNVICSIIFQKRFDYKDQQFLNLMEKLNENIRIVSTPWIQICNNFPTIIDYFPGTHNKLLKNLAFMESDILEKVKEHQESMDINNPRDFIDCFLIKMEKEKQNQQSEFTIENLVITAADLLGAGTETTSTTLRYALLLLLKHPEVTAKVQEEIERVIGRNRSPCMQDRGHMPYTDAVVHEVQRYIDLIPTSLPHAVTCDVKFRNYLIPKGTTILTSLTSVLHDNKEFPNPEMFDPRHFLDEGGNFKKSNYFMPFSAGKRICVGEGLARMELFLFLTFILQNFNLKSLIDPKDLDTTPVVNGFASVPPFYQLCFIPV

`COc1ccc2[nH]cc(CCNc3cc(-c4cccnc4)ncn3)c2c1`: the Potency in assay [1] is > 11.4 µM; in assay [3] it was 3.16 µM (active); in [6], > 46 µM; in assay [7], > 46 µM; in [9], 3.98 µM (active); in [11] it was 15.8 µM (active). The results for the activity change, negative = inhibition in assay [2] and in [4] were -10.1% and 15.6%, respectively. Also, the activity, negative = inhibition in assay [5] is -2.74%. For the same molecule, the Potency result in assay [8], in assay [10] and in assay [12] was “inactive” throughout. Moreover, in assay [13], the outcome was inactive.
Turning to `Cn1cc(-c2nc3cncnc3n(C3CC3)c2=O)c2ccccc21`, the Potency was > 11.4 µM in assay [1], 0.2 µM (active) in assay [3], > 9.22 µM in assay [6] and > 46 µM in assay [7]. Further, the activity change, negative = inhibition was -14.5% in assay [2] and 9.91% in assay [4]. For the same molecule, the activity, negative = inhibition in [5] was -6.67%. Moreover, the Potency entry in assay [14], in [8], in assay [10], in assay [15] and in assay [12] was “inactive” in each case. Also, the outcome in [13] was inactive.
On to `COc1ccc2[nH]cc(CCNc3ccnc(-c4ccc5c(c4)OCO5)n3)c2c1`, for which the Potency was 7.76 µM (active) in assay [1]; 0.631 µM (active) in [3]; > 46 µM in assay [6]; > 46 µM in [7]; 2.51 µM (active) in assay [9]; 7.94 µM (active) in [16]. The Potency in assay [17] is 0.631 µM (active). For the same molecule, the results for the activity change, negative = inhibition in assay [2] and in assay [4] were -11.1% and -4.51%, respectively. Moreover, the activity, negative = inhibition in [5] was -13.4%. Further, the Potency entry in assay [14], in [8], in assay [10], in [15] and in assay [12] was “inactive” in each case. Also, the result in assay [13] was inactive.
On to `c1ccc(CNc2cc(-c3ccoc3)ncn2)cc1`, for which the Potency was > 11.4 µM in [1], 25.1 µM (active) in [3], > 46 µM in assay [6] and > 46 µM in assay [7]. Also, the activity change, negative = inhibition in assay [2] was -7.43%; in assay [4], -2.19%. The activity, negative = inhibition in assay [5] is -2.59%. Besides, the Potency result in [14], in assay [8], in assay [10], in assay [15] and in assay [12] was “inactive” each time. In [13], the result was inactive.
In the case of `FC(F)(F)c1ccccc1-c1nc(-n2ccnc2)c2ccccc2n1`, the Potency in assay [1] is > 11.4 µM; in [6], > 46 µM; in assay [7], > 46 µM; in assay [11] it was 17.8 µM (active). Besides, the figures for the activity change, negative = inhibition in assay [2] and in [4] were 9.46% and 3.74%, respectively. The activity, negative = inhibition in [5] was -3.35%. Also, the Potency result in [14], in assay [8] and in [12] was “inactive” in each case. Moreover, the activation in [18] is 2.67%. Besides, the outcome in [13] was inactive.
As for `Cc1ccccc1-c1nc(N(C)C)c2ccccc2n1`, the Potency in [1] is > 11.4 µM; in assay [3], 0.631 µM (active); in assay [6] it was > 46 µM; in assay [7] it was > 46 µM. Moreover, the activity change, negative = inhibition in assay [2] is 5.33%; in [4], -0.255%. Further, the activity, negative = inhibition in [5] was 6.41%. The Potency entry in assay [14], in assay [8], in assay [15] and in assay [12] was “inactive” throughout. The outcome in assay [13] was inactive.
